Assay outcomes deposited in PubChem by several laboratories.
NTR1 ag – agonists of human NTR1, primary screen, imaging, U2OS cells, beta-arrestin-GFP, high content; Neurotensin receptor type 1 (Homo sapiens), P30989; AID 493036, 2011; NTR1-U2OS beta-arrestin-GFP spot imaging, agonist mode; 330,000 compounds, 0.17% hits; activation, % at 20 µM;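 active = activation at or above 40% of the spot to cytoplasm intensity ratio, with at least 20 cells analyzed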;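 also: 0% = DMSO without peptide and 100% = 100 nM NTR1 peptide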
Target sequence (P30989 whole entry, looked up): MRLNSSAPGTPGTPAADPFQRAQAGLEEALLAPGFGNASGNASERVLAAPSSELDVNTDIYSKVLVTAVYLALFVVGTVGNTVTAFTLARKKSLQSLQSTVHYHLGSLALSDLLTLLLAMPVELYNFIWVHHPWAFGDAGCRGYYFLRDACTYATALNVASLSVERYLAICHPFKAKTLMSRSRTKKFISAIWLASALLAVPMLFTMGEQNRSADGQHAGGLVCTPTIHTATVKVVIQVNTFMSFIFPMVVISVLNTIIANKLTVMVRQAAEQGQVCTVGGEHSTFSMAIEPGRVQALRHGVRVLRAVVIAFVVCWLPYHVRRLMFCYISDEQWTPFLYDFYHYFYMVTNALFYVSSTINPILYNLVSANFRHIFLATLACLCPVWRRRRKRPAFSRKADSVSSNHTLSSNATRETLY
697 NFkB inh – inhibitors of PMA/ionomycin-induced NF-kB reporter, 697 cells, primary screen, B-cell NF-kB inhibitor project, cell-based, luminescence, uHTS; 330,000 compounds, 0.33% hits; inhibition, % at 4 µM; 697 B-cell NF-kB luciferase reporter, 16 h; in the data active = inhibition above about 35%
Mdm2-MdmX inh – inhibitors of human Mdm2-MdmX association, primary screen, cell-based, luminescence, split luciferase, SaOS-2, uHTS; Protein Mdm4 (Homo sapiens) + E3 ubiquitin-protein ligase Mdm2 (Homo sapiens), …; SaOS-2 split-luciferase Mdm2/MdmX complementation; inhibition, % at 8 µM; 330,000 compounds, 3% hits;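 active = inhibition of at least 50% at 8 µM in the primary screen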
Jurkat NFkB inh – inhibitors of induced NF-kB luciferase reporter, primary screen, TCR NF-kB activation inhibitor project, cell-based, luminescence, uHTS. Jurkat, PMA/ionomycin-induced NF-kB luciferase reporter. AID 435003, 2010. inhibition, % at 4 µM. 330,000 compounds, 0.53% hits; in the data active = inhibition above about 50%
Beta cell apopt – inhibitors of cytokine-induced beta cell apoptosis, primary screen, luminescence; INS-1E cytokine-induced death, ATP luminescence, 48 h; percent of positive-control rescue, neutral wells zero; protection from apoptosis, % (concentration not given with the values); 300,000 compounds, 0.8% hits;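 active = Every replicate reaches about 75%, or at least half do and their mean reaches it too, limit read from the data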;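 also: 0% = cytokine-treated negative control wells and 100% = positive control rescue; higher means more ATP so stronger rescue from cytokine killing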
A1 inh – caspase 3/7 activation in MEF A1-2A-BIM cells, primary screen, A1 inhibitor project, cell-based, luminescence, HTS; 330,000 compounds, 0.066% hits; Caspase-Glo 3/7 luminescence, 3 h; percent of clofoctol response, vehicle zero; AID 2462, 2010; caspase activation, % (no concentration beside the values);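 active = over half of replicate activation scores above 10%, or exactly half above 10 with the replicate mean above 10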
Mdm2-MdmX conf – Mdm2-MdmX complex disruptors, retested hits, confirmation, luminescence, single concentration | shares compounds with Mdm2-MdmX inh | Mdm2-MdmX binding, luminescent assay | inhibition, % at 8 µM | 10,000 compounds, 55% hits | AID 489028, 2010; in the data active = inhibition above about 40%
Full FLuc ctr – full-length luciferase signal inhibition, confirmation, counter-screen for Mdm2/MdmX interaction inhibitor project, cell-based, single concentration, SaOS-2. SaOS-2 full-length luciferase counterscreen, luminescence. 6,200 compounds, 77% hits. inhibition, % at 8 µM. shares compounds with Mdm2-MdmX inh;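 active = mean inhibition at 8 µM reaching about 37%, which flags the compound as non-specific, limit read from the data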;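 also: p53-null SaOS-2 cells with luciferase driven by a doxycycline-inducible promoter; compound on cells about two nights before reading with doxycycline added after day one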
* marks the source's active call; other numbers are inactive results; · = no result shown. This is a sample that favours compounds with a hit; in the whole collection about 3.8% have one here.

SMILES	NTR1 ag	697 NFkB inh	Mdm2-MdmX inh	Jurkat NFkB inh	Beta cell apopt	A1 inh	Mdm2-MdmX conf	others
O=C(CCN1CCOCC1)NNC(=O)Nc1cccc(Cl)c1	0.1	12.8	16.3	6.9	-6.4	0.1	·
C/C(=N\Nc1nc(-c2ccccn2)nc2ccccc12)c1ccc(F)cc1	1.3	-9.3	74.7*	19.5	87.5*	0.4	38.3	Full FLuc ctr=34.4
COc1ccccc1C(=O)NC(=O)COC(=O)C1CCC1	0.6	13.1	-8.4	4.9	-6.3	-0.5	·
O=C(N[C@@H](Cc1ccccc1)C(=O)OCc1ccccc1)c1nc[nH]c1C(=O)N1CCN(c2ccccc2)CC1	24.2	-41.9	65.1*	-12.0	-2.6	-0.4	-15.3
Cc1cnn(-c2cc(N/N=C/c3ccccc3Cl)ncn2)c1	1.3	18.7	63.2*	9.9	-0.7	-0.6	-2.2
COc1ccc2[nH]c(=O)c(CN(Cc3cccs3)S(=O)(=O)c3cccc4nsnc34)cc2c1	10.4	19.3	75.1*	47.3	·	·	76.4*	Full FLuc ctr=44.8*
O=C(c1ccc(Cl)c(Cl)c1)N1CCC(=O)N(C(COCc2cccc(C(F)(F)F)c2)Cc2ccccc2)CC1 (centres undefined)	9.2	-1.8	50.7*	0.0	-8.7	2.1	21.2
Cc1cc(/C=C(\C#N)C(=O)Nc2ccccc2)c(C)n1-c1ccc(C(=O)O)cc1	0.5	26.1	-5.3	-2.0	8.5	-0.8	·
COc1ccc(CN(CCC#N)CCC2(c3ccccc3)CC(C)N(C)CC2C)cc1OC (centres undefined)	-0.9	-14.5	-0.2	-4.8	-1.9	-1.1	·
COc1ccc(C2C(C#N)=C(N)Oc3c2ccc2cccnc32)cc1OC (centres undefined)	1.7	-102.0	80.7*	44.4	99.5*	-0.3	77.8*	Full FLuc ctr=60.2*
O=C(/C=C/c1ccc2ccccc2n1)N1CCN(c2ccccc2)CC1	2.5	11.5	33.6	8.8	-5.3	0.2	·
CN1CCN(C(=O)CCN2C(=O)c3ccccc3S2(=O)=O)CC1	-1.0	16.5	-0.7	4.2	·	1.8	·
Cc1ccc(NC(=O)CCCN2C(=O)/C(=C/C=C/c3ccccc3)SC2=S)cc1	-0.9	-19.5	56.7*	1.3	-4.1	-0.1	40.9*	Full FLuc ctr=47.0*
Cc1ccc(C)c(N2CCN(CCCNC(=O)Cn3cccc3C(=O)c3ccccc3)CC2)c1	0.8	4.1	59.3*	12.9	9.8	0.2	24.0
COc1ccc(-c2nn(-c3ccccc3)cc2C(=O)NC2CCCCC2C)cc1 (centres undefined)	7.9	10.6	73.8*	-6.6	40.9	0.2	29.4
O=C(NCc1cccc(Cl)c1)C1CCC(=O)N(CCN2CCOCC2)C1 (centres undefined)	0.1	0.9	14.0	2.3	-1.3	0.7	·
COC(=O)C1=C(C)Nc2nnnn2C1c1ccccc1Cl (centres undefined)	0.6	-7.1	7.5	6.7	-0.7	0.0	·
COc1ccc(-c2cc(C(=O)N3CCN(S(=O)(=O)c4ccc(C)cc4)CC3)[nH]n2)cc1	0.6	-0.6	1.0	-19.7	-9.9	0.4	·
CCOc1ccc(NC(=O)c2cccc3ccccc23)cc1	1.6	-75.7	25.0	38.0	5.3	-0.9	·
CS(=O)(=O)c1ccc2nc(NC(=O)Nc3ccc(Cl)cc3)sc2c1	6.5	6.4	50.1*	1.4	5.0	0.9	23.2
On1onc2c3cc(-c4ccccc4)nc3ccc21	27.4	-139.6	68.7*	-9.2	101.0*	-0.2	58.2*	Full FLuc ctr=64.6*
Cc1ccc2c(c1)N(CC(=O)N1CCN(C3CCCCC3)CC1)C(=O)CO2	-0.1	13.8	-13.3	-1.8	-3.2	0.0	·
Cc1cc(C(=O)CN2C(=O)NC(C)(c3ccccc3)C2=O)c(C)n1CC1CCCO1 (centres undefined)	0.2	0.6	12.1	3.4	0.3	0.6	·
Cc1cnn(-c2cc(N/N=C/c3ccc(F)cc3)ncn2)c1	0.0	-17.9	51.7*	-27.5	-5.5	0.0	42.4*	Full FLuc ctr=101.1*
CCCN1CCN(S(=O)(=O)c2ccc(-c3cc(C)no3)s2)CC1	1.0	-10.9	15.3	26.2	1.0	-1.7	·
SMILES	NTR1 ag	697 NFkB inh	Mdm2-MdmX inh	Jurkat NFkB inh	Beta cell apopt	A1 inh	Mdm2-MdmX conf	others
N=c1c2c(ncn1Cc1ccco1)Oc1c(ccc3ccccc13)C2c1ccccc1 (centres undefined)	6.6	-19.4	70.5*	26.0	·	0.0	69.5*	Full FLuc ctr=54.8*
COc1ccc(-c2csc(-n3ncc(-c4ccccn4)c3N)n2)cc1	3.3	6.6	57.5*	0.6	1.8	0.6	5.8
COCCN(CCOC)c1nc(-c2ccc(C)cc2)nc2ccccc12	13.7	-25.6	10.0	-6.3	4.6	0.6	·
O=C(Nc1ccc2nc3n(c(=O)c2c1)CCCCC3)C(=O)N1CCN(c2ccc(F)cc2)CC1	3.7	-21.4	37.6	15.5	-3.8	0.1	·
O=C(Nc1cc(Cl)ccc1C(=O)O)c1ccc(CN2C(=O)c3ccccc3C2=O)cc1	·	·	·	·	-4.8	0.7	·
COCCNC(=O)c1oc2ccc3c(c2c1C)C(O)CC(C)(C)O3 (centres undefined)	-0.6	-1.9	0.0	5.0	-3.3	0.6	·
CN1CCc2c(sc(NC(=O)c3ccco3)c2C(N)=O)C1	1.0	-37.1	21.5	8.7	·	-0.3	·
CN(C)CCNc1ncnc2c1sc1nc(N3CCOCC3)c3c(c12)CC(C)(C)SC3	18.1	5.3	70.2*	-5.2	11.0	0.5	44.5*	Full FLuc ctr=75.2*
CCn1c(C)nc2cc(NC(=O)Nc3cccc(C(C)=O)c3)ccc21	-1.0	-44.7	2.9	-47.5	-3.2	-1.0	·
Fc1ccc(NC(=S)NNc2ncc(C(F)(F)F)cc2Cl)c(F)c1	1.1	-32.5	77.3*	4.5	63.8	-1.6	48.8*	Full FLuc ctr=66.8*
Cc1cc(S(=O)(=O)N2CCCC2)ccc1OCC(=O)Nc1ccc(C(N)=O)cc1	-0.3	-3.3	3.8	-7.7	-3.1	-0.5	·
NC(=O)c1ccsc1NC(=O)COC(=O)/C=C/c1ccc([N+](=O)[O-])cc1	4.7	-1.8	-27.8	2.1	-6.0	0.2	·
NC(=O)c1cc[n+](Cc2ccc([N+](=O)[O-])cc2)cc1	-0.4	-1.2	16.7	6.4	2.0	-0.6	·
CSCc1cccc(C(=O)OC(C)C(=O)Nc2c(C)n(C)n(-c3ccccc3)c2=O)c1 (centres undefined)	0.6	-2.6	-9.1	-0.2	·	·	·
CC1=NN(c2ccc(C)cc2)C(=O)/C1=C/c1ccc(-c2cc([N+](=O)[O-])ccc2O)o1	8.0	-20.1	66.5*	-11.2	·	·	31.4
